Source: PubChem BioAssay
ALDH1A1 block – inhibitors of human aldehyde dehydrogenase 1A1. P00352. Purified ALDH1A1, NADH fluorescence, propionaldehyde substrate. Potency, µM (top dose mostly 75.3 µM), inactives show top-dose activity, negative = inhibition, actives largely listed as inhibitors. hit rate 7.3% among 220,000. AID 1030;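 also: plate controls were no enzyme wells and a reference inhibitor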
Lamin A splicing – modulators of lamin A splicing; Potency, µM (titrated, usually from 46.1 µM), without a hit: at the highest dose ratio change, negative = inhibition, hits mostly inhibitors; hit rate 0.01% among 200,000; AID 1487; HeLa LMNA splicing GFP/RFP minigene ratio, 48 h; active = well fitted inhibition curve with a large enough effect in the signal ratio, with a control signal flat, not every such curve was filed as active; inconclusive = small, poorly fitted or top-dose-only effect, or effect the other way, or a change in a side signal; the % refers to the signal ratio; also: % is scaled to controls: 0 for no effect and ±100 for the full control effect
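Read-out is the ratio of GFP to DsRed2 object intensity, acquired by 488 nm laser-scanning cytometry on HeLa lamin A-EGFP minigene reporter cells. Compound incubation 48 hrs at 37 °C in Opti-MEM with 2% FBS; DMSO 0.5% final.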
HTT ATP protect – Huntington cell model cytoprotection by ATP luminescence | PC12 HTT-Q103 induced, cytoprotection, ATP luminescence, 40 h | Potency, µM (highest dose often 56.4 µM), for inactives: cytoprotection (ATP increase), usual class: activators | hit rate 0.14% among 230,000; active = well fitted curve in the direction sought with a large enough effect; inconclusive = small, poorly fitted or top-dose-only effect, or another doubt; inactive = no such curve, though single readings can be large; an effect the other way counts as inactive or inconclusive; also: % of control where 0% means no effect; nearly all actives have a fitted effect of over 45% in size
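Compounds added alongside 100 nM tebufenozide, which induces toxic Q103 huntingtin exon 1-GFP in stable PC12 cells; surviving cells quantified by luminescent ATP measurement. Medium: phenol red-free DMEM, 5% equine and 5% calf serum.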
HttQ103 aggreg – reduces HttQ103-GFP aggregates in PC12 cells; PC12 HttQ103-GFP aggregates, Acumen cytometry, 40 h; Potency, µM (doses to about 46.1 µM), without a hit: at the top dose activity change, negative = inhibition, actives largely listed as inhibitors; hit rate 1.1% among 220,000; active = well fitted curve in the direction sought with a large enough effect; inconclusive = small, poorly fitted or top-dose-only effect, or another doubt; inactive = no such curve, though single readings can be large; an effect the other way counts as inactive or inconclusive; also: % is scaled to controls: 0 for no effect and ±100 for the full control effect; nearly all actives have a fitted effect of over 60% in size
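Inducible Q103 Huntingtin exon 1–GFP PC12 line, 1500 cells/well in phenol red free DMEM with 5% equine and 5% calf serum. Tebufenozide 100 nM induced expression; compounds titrated; aggregates quantified by cytometry.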
JMJD2E inh – inhibitors of human JMJD2E histone demethylase; B2RXH2; JMJD2E catalytic domain, FDH-coupled NADH fluorescence (FDH is formaldehyde dehydrogenase); Potency, µM (titrated, usually from 57.1 µM), inactives show at the highest dose activity change, negative = inhibition, usual class: inhibitors; hit rate 1.6% among 230,000; AID 2147;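 also: 0% = wells with enzyme and -100% = buffer wells without enzyme; nearly all actives have a fitted effect of over 50% in size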
Target sequence (B2RXH2 1-337 limits assumed): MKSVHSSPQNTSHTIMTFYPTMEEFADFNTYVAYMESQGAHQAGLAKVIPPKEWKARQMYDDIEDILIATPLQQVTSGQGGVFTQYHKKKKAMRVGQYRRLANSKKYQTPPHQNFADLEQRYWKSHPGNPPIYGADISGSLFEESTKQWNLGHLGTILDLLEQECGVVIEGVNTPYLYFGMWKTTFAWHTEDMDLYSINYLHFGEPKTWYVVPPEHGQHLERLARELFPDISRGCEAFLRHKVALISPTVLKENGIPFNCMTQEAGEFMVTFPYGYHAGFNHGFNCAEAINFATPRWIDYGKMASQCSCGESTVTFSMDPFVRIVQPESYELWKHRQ
HPGD block – blocks human HPGD enzyme activity; hit rate 4.3% among 150,000; Potency, µM, inactives show at the highest dose activity change, negative = inhibition, usual class: inhibitors; purified HPGD, NADH fluorescence kinetic, PGE2 substrate; P15428; AID 894; also: % is scaled to controls: 0 for no effect and ±100 for the full control effect
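NADH formation kinetics: reaction with 30 uM PGE2 and 1 mM NAD+ (final), 20 nM enzyme, Tris-HCl pH 8 with Tween 20, after 15 min compound preincubation at room temperature. Fluorescence change, last versus first of five reads.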
* hit, by the source's call; ? = inconclusive; . = no result given; [ ] = dose if it differs, or a comment. Only some compounds are listed: those with a hit (about 9.2% of all), similar ones and a draw of the others. Unless noted, calls follow the shape of the dose curve; as a rule, active = well fitted inhibition curve with a large enough effect (not every such curve was filed as active); inconclusive = small, poorly fitted or top-dose-only effect, or another doubt; inactive = no such curve, though single readings can be large or run the other way. Potency is read from the fitted curve at half-maximal effect.

SMILES | ALDH1A1 block | Lamin A splicing | HTT ATP protect | HttQ103 aggreg | JMJD2E inh | HPGD block
[O-]/C(=C(\C(=S)NCCN1CCOCC1)[n+]1ccccc1)c1ccc(Cl)s1 | 10µM* | ? | 10%[10 µM] | 5% | 2% | .
CC(=O)O[C@](C)(CCC=C(C)C)C1CC=C(C)CC1 (some centres undefined) | 0% | ? | . | . | 0% | -6%
Cc1cccnc1NCc1ccc(O)c2ncccc12 | 20µM* | ? | -47% | -32% | 18µM* | -27%
CCOc1ccc(Cn2c(O)cc(=O)[nH]c2=O)cc1 | 18µM* | -7% | -4%[10 µM] | 9% | ? | -12%
O=C(N/N=C/c1sc(=O)n(-c2ccccc2)c1Cl)c1ccncc1 | 10µM* | ? | -12%[10 µM] | 2% | -1% | -22%
Clc1ccc(-c2nc3ccccn3c2CN2CCCCC2)cc1 | 1% | . | -18% | 2% | ? | .
Cc1ccc(NC(=O)CCC(=O)NNC(=S)Nc2ccccc2)c(C)c1 | 8.9µM* | ? | 16%[10 µM] | 8%[9.22 µM] | 6% | .
CNC(=O)CSCc1c(Cl)cccc1Cl | 9% | 6% | -8%[0.074 µM] | -8% | 1% | -17%
CC1(C)CC(=O)c2sc(NC(=O)c3cccs3)nc2C1 | 16µM* | -9% | -31%[1.9 µM] | -1% | 7% | -8%
Cc1cc(C(=O)COC(=O)c2cc(O)c3ccccc3c2O)c(C)n1CC1CCCO1 (centres undefined) | 28µM* | . | -122% | -17% | 28µM* | .
COc1ccc(-c2nc(N)n(C(=O)Cc3ccccc3)n2)cc1 | -5% | 8% | -5% | -4% | 10% | -11%
O=S(=O)(Nc1ccc(C(F)(F)F)cn1)c1ccccc1 | . | . | 17%[10 µM] | -5%[9.22 µM] | -9% | .
CC1(C)CCC2(C(=O)O)CC[C@]3(C)C(=CCC4[C@]5(C)CCC(O)C(C)(C)C5C(O)C[C@]43C)C2C1 (some centres undefined) | ? | . | -39% | . | ? | ?
COc1ccc(S(=O)(=O)NCCSc2ccc(C)cc2)cc1OC | 5µM* | ? | 13% | ? | 7% | -23%
COc1ccccc1N1CCN(C(=O)c2ccc(Cn3c(=O)[nH]c4ccsc4c3=O)cc2)CC1 | . | . | 5%[10 µM] | -19%[9.22 µM] | 4% | .
Cc1ccc(NNC(=O)c2c(C)noc2C)cc1Cl | 28µM* | ? | -6%[10 µM] | 6%[9.22 µM] | -29% | .
O=C1c2ccccc2C(=O)N1CCCOc1ccccc1 | 1% | 8% | 5% | -30% | -4% | 3%
Cc1cc(C2C(C#N)=C(N)Oc3n[nH]c(C)c32)c(C)s1 (centres undefined) | -7% | -6% | 10% | ? | 13% | -22%
NC(=O)N1CCC2(CC1)NC(=O)N(c1ccccc1)N2 | 3.5µM* | 27%[46 µM] | -75% | 23% | ? | .
O=[N+]([O-])c1ccc(Nc2nc(Cl)nc(NCCO)n2)cc1 | 3% | . | -19% | 9% | 1% | .
COc1ccc(Oc2ncc3nc(C)c(=O)n(Cc4ccc(F)cc4)c3n2)cc1 | 25µM* | . | 16% | . | . | -19%
Cc1ccc2c(c1)N(C(=O)N1CCC(C(=O)NC3CCCCCC3)CC1)CCO2 | . | 7%[46 µM] | . | . | . | .
CC(Oc1ccc(F)cc1)C(=O)NN (centres undefined) | 5µM* | -8% | . | 15% | -2% | -10%
Cc1ncoc1C(=O)N1CCCC(C(=O)c2ccc(C(F)(F)F)cc2)C1 (centres undefined) | 16µM* | . | -25%[10 µM] | -25%[9.22 µM] | 4% | .
CC(C)c1ccc(CN(Cc2ccco2)c2cnc(S(C)(=O)=O)nc2C(=O)Nc2ccccc2)cc1 | . | 7%[46 µM] | . | . | . | .
NS(=O)(=O)c1ccc(NC(=S)NCc2ccccc2Cl)cc1 | 25µM* | -5% | 7%[10 µM] | 5% | 2% | -18%
O=C(COC(=O)c1ccc(Cl)s1)c1cc2ccccc2o1 | ? | -6% | -14% | 3% | -16% | 35µM*
Cc1cc2c(cc(C(=O)OCC(=O)NCc3ccco3)n2C)s1 | -20% | ? | -36% | 8% | -2% | 14µM*
O=C1CC(=O)N(Cc2ccco2)C(=O)N1 | -7% | -4% | 6%[10 µM] | -2% | -29% | -2%
CSc1nnc(-c2ccc(Cl)cc2Cl)o1 | 8% | -8% | -1% | 14% | 0% | -20%
